From PubChem
Sampled rows, rich in hits. Any-hit rate of the full collection: about 12%.
PLK1 PBD inh – blocks phosphopeptide binding to human PLK1 polo-box domain; P53350; Plk1 PBD binding of FITC phosphopeptide, fluorescence polarization; Potency, µM, inactives show max response, negative = inhibition, actives largely listed as inhibitors; 2.8% of 360,000 active; further: series mostly up to about 57 µM; on the % scale 0 is the no-effect control and ±100 the full control effect; nearly all actives have a fitted effect of over 65% in size
G9a block – blocks human histone lysine methyltransferase G9a | G9a H3K9 monomethylation, AlphaScreen, 2 h | 8.8% of 350,000 active | AID 504332 | Q96KQ7 | Potency, µM (doses to about 102 µM), for inactives: at the highest dose activity, negative = inhibition, most hits filed as inhibitors; further: on the % scale 0 is the no-effect control and ±100 the full control effect; nearly all actives have a fitted effect of over 75% in size
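Readings reflect AlphaScreen signal from monomethyl-H3K9 antibody detection. HMT at 20 nM; substrate b-H3K9 500 nM; cofactor SAM 20 uM; 2 h RT reaction; compounds tested as titrations in qHTS with 15 min preincubation.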
JMJD2A Tudor inh – blocks the human JMJD2A Tudor domain | 4.4% of 390,000 active | Potency, µM (series often up to 114 µM), for the others: at the highest dose activity change, negative = inhibition, most hits filed as inhibitors | O75164 | AlphaScreen JMJD2A-Tudor / H3K4me3 peptide binding; further: on the % scale 0 is the no-effect control and ±100 the full control effect; nearly all actives have a fitted effect of over 50% in size
BAZ2B inh – BAZ2B (human) inhibition; Q9UIF8; AlphaScreen BAZ2B-H3K14Ac peptide displacement; Potency, µM (titrated, usually from 114 µM), without a hit: at the top dose activity change, negative = inhibition, most hits filed as inhibitors; 4.4% of 360,000 active; further: on the % scale 0 is the no-effect control and ±100 the full control effect; nearly all actives have a fitted effect of over 60% in size
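Complex of BAZ2B and biotin-H3K14Ac (50 nM apiece) forms over 30 min at RT, then faces library compounds up to 110 uM for another 30 min; AlphaScreen beads added, 20 min dark incubation, luminescence read.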
Sfp PPTase inh – blocks B. subtilis Sfp PPTase activity | Q9F4F7 | Biochemical Sfp PPTase activity, qHTS | Potency, µM, for the others: largest response in the series, negative = inhibition, most hits filed as inhibitors | 3.5% of 310,000 active | AID 1490;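 further: the enzyme is Sfp with the accession as filed and its product quenches rhodamine fluorescence; 0% = enzyme reaction without inhibitor and -100% = no enzyme wells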
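After 15 min at room temperature with compound, 15 nM Sfp received 5 uM rhodamine-CoA plus 12.5 uM BHQ-2-ybbR (50 mM Hepes pH 7.6, 10 mM MgCl2). Rate came from the fluorescence difference over 30 min, ex 525/em 598 nm.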
HP1b binding inh – HP1-beta chromodomain-methylated histone interaction inhibition. AID 540317. 0.56% of 390,000 active. Potency, µM (top dose mostly 114 µM), for inactives: at the highest dose activity change, negative = inhibition, hits mostly inhibitors. AlphaScreen HP1-beta / biotin-H3K9me3 peptide binding; further: nearly all actives have a fitted effect of over 70% in size
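AlphaScreen: HP1-beta (50 nM) preformed 30 min with biotin-H3(1-18)K9me3 peptide (50 nM) in PBS pH 7.4, 0.01% Tween-20. Compound added for 30 min at RT, then streptavidin donor/nickel chelate acceptor beads (10 ug/mL) for 30 min.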
Numbers without * were called inactive; ? = inconclusive; . = not tested or not shown; [ ] = dose if it differs, or a comment. The call rests on the fitted dose curve; in most records, active means well fitted curve in the direction sought with a large enough effect; inconclusive means small, poorly fitted or top-dose-only effect, or another doubt; inactive means no such curve, though single readings can be large; an effect the other way counts as inactive or inconclusive. Potency means the concentration at half of the fitted maximal effect.

SMILES	PLK1 PBD inh	G9a block	JMJD2A Tudor inh	BAZ2B inh	Sfp PPTase inh	HP1b binding inh
CCOC(=O)C1OC1C(=O)N[C@@H](CC(C)C)C(=O)NCCC(C)C (some centres undefined)	.	.	.	.	-1.3%	.
Cc1ccc(C(O)CCc2ccc(N)cc2)cc1 (centres undefined)	2.5%	1.5%	-20.0%	-24.1%	7.8%	20.5%
O=C(CSc1ccc(Cl)cc1)Nc1nnc(-c2cccc([N+](=O)[O-])c2)s1	-5.5%	39.8µM*	-9.7%	-7.8%	-20.6%	55.6%
Cc1ccc(S(=O)(=O)Oc2ccc3c(c2)O/C(=C\c2cccnc2)C3=O)cc1	-7.7%	0.5%	?	2.2%	2.9%	14.1%
COC1C=CO[C@@]2(C)Oc3c(C)c(O)c4c(O)c(c(C=NN5CCN(C)CC5)c(O)c4c3C2=O)NC(=O)/C(C)=C\C=CC(C)C(O)[C@@H](C)C(O)C(C)[C@H](OC(C)=O)C1C (some centres undefined)	.	?	.	.	-21.6%	.
CN1C(=O)CN(CCN2CC(=O)N(C)C(=O)C2)CC1=O	3.3%	.	.	.	.	.
N#Cc1ccc(C(=O)N2CCN(C(=O)C3CCCO3)CC2)cc1 (centres undefined)	-9.2%	?	-12.8%	-6.7%	.	21.2%
CC(Oc1ccccc1F)C(=O)NC1CCS(=O)(=O)C1 (centres undefined)	-14.0%	86.6%	6.7%	2.1%	8.1%	15.2%
Cc1cc(C)n(CCC(=O)Nc2ccc(Cl)cc2)n1	.	8.1%[59 µM]	?	-38.4%	.	-17.0%
CC1=NN(C(N)=S)C(=O)C1N=Nc1ccc([N+](=O)[O-])cc1 (centres undefined)	-6.9%	79.4µM*	?	-34.1%	0.8%	?
Cc1ccc(-n2nc3ccc(NC(=O)C(C)C)cc3n2)cc1	?	12.6µM*	-13.1%	?	-2.0%	4.9%
COc1ccc(-n2sc3c(c2=S)-c2cc(OC)ccc2NC3(C)C)cc1	23.8µM*	10µM*	3.16µM*	11.2µM*	?	10µM*
CCOc1ccc(OCC)c(Nc2nc3ccc(C(=O)c4ccccc4)cc3n3cnnc23)c1	.	-25.5%[59 µM]	2.8%	-39.1%	.	21.5%
Cc1ccc(C(C[N+](=O)[O-])n2nc(C)cc2C)cc1 (centres undefined)	16.8µM*	?	-24.3%	-13.3%	-25.9%	15.0%
O=C(/C=C/c1ccc(Cl)cc1Cl)N1CCN(c2ccc([N+](=O)[O-])c(N3CCOCC3)c2)CC1	-2.9%	?	-34.5%	?	-1.5%	0.7%
O=C(COc1ccccc1Cl)Nc1nc(-c2ccc(F)cc2)ns1	.	8.6%[59 µM]	-18.2%	-0.2%	.	31.1%
CS(=O)(=O)c1ccc(-c2cc(Br)sc2-c2ccc(F)cc2)cc1	.	.	.	.	-8.0%	.
O=C(Cn1cnc2c(nnn2Cc2ccccc2F)c1=O)NCc1ccco1	0.4%	.	-2.1%	-1.1%	89.1µM*	19.3%
CC(=O)Nc1ccc(SCC(CC(C)C)N2CCN(C)CCC2=O)cc1 (centres undefined)	.	.	-7.6%	.	18.6%	33.8%
CCn1c(C(=O)N2CCC(C(=O)NCc3ccc4c(c3)OCO4)CC2)cc2sccc21	-2.6%	44.7µM*	?	-35.6%	3.4%	12.6%
S=c1[nH]nc(COc2ccccc2)n1/N=C/c1ccc(Br)cc1	26.7µM*	20µM*	-20.7%	-6.1%	63.1µM*	4.8%
Cc1ccc(NC(=O)CS(=O)c2ccccc2N)c(C)c1 (centres undefined)	-11.1%	39.8µM*	-10.3%	-16.8%	7.6%	4.7%
Cc1ccc(-n2nc(CO)c(C(=O)NCc3cccnc3)n2)cc1C	.	2.4%[59 µM]	-9.1%	-11.3%	.	19.1%
Cc1cccc(-c2nsc(SCC(=O)NCc3ccco3)n2)c1	21.2µM*	31.6µM*	-22.1%	-9.3%	?	-13.8%
Cc1ccc(Cn2c(C(=O)O)c(CNC3CCCCC3)c3ccc(C)cc32)cc1	.	-5.5%[59 µM]	-29.7%	-8.7%	.	-9.5%
SMILES	PLK1 PBD inh	G9a block	JMJD2A Tudor inh	BAZ2B inh	Sfp PPTase inh	HP1b binding inh
CC(=O)Nc1nonc1NC(=O)CSC1=NCCS1	-10.5%	56.2µM*	-30.1%	10.2%	-6.2%	50.3%
CSC1=C(C#N)C(=O)NC(c2ccc(Cl)cc2)S1 (centres undefined)	7.52µM*	31.6µM*	-19.7%	?	-13.8%	-4.0%
Cc1ccc(C(=O)OCC(=O)NN2C(=O)NC3(CCC(C)CC3)C2=O)cc1 (centres undefined)	-3.1%	?	0.0%	10.0%	.	27.4%
Cc1ccc(NC(=O)CC2Oc3ccccc3NC2=O)cc1C (centres undefined)	.	5.5%[59 µM]	-15.3%	-14.5%	.	47.0%
CCN(c1ccccc1)C(CNS(=O)(=O)c1ccccc1)c1ccccc1 (centres undefined)	.	-9.5%[59 µM]	-20.5%	-16.3%	.	26.3%
O=C(N/N=C/c1ccccn1)c1ccco1	1.6%	?	-11.4%	?	?	37.4%
COc1cc(-c2cc(=O)c3c(O)c(OC)c(OC)c(O)c3o2)ccc1O	-0.4%	-1.5%[12.7 µM]	-34.7%	?	5.01µM*	4.4%
CCN1CCN(c2ncc3c(n2)CCN(Cc2ccc(C)s2)C3)CC1	.	?	79.4µM*	?	.	-19.8%
COc1ccc(NC(=O)CSc2nc3ccccc3c(=O)n2CCCN2CCCCC2)c(OC)c1	23.8µM*	-44.1%	-12.2%[11.4 µM]	-30.1%	-21.6%	0.0%
COc1ccc2nc(NC(=O)C3CC(=O)N(c4ccc5c(c4)OCCO5)C3)sc2c1 (centres undefined)	-11.2%	39.8µM*	-32.4%	-11.3%	.	-0.2%
CC(=O)NC(=S)NNC(=O)COc1ccc(Br)cc1	26.7µM*	1.78µM*	25.1µM*	9.3%	-51.5%	0.4%
CC1CCCN(c2ccc(/C=C(\C#N)c3nn(-c4ccccc4)c(N)c3C#N)cc2[N+](=O)[O-])C1 (centres undefined)	-5.9%	22.4µM*	?	?	-1.6%	-25.9%
COc1cccc(NC(=O)CN2C(=O)CSc3ccc(S(=O)(=O)N4CCCC4)cc32)c1	.	-14.7%[59 µM]	-17.9%	?	.	37.5%
Nc1ccc2cc3ccccc3cc2c1	?	.	?	.	.	-2.2%
Cc1ccccc1C(=O)NCC(=O)NCC1(N2CCOCC2)CCCCC1	1.1%	-22.3%	-11.7%	13.1%	.	27.8%
Cc1noc(C)c1COC(=O)CCN1c2ccccc2Sc2ccccc21	21.2µM*	3.8%[59 µM]	?	2.4%	-4.9%	-14.2%
CC(OC(=O)c1cccc(-n2cnnn2)c1)C(=O)Nc1ccccc1F (centres undefined)	-2.3%	50.1µM*	-5.5%	4.4%	.	17.0%
O=C(COc1ccc2ccccc2c1)Nc1ccc(Cc2ccncc2)cc1	?	-9.8%	79.4µM*	?	-2.7%	60.5%
COc1ccc(NC(=O)c2ccccc2NC(=O)CN2CCCCCC2)cc1	5.9%	9.4%[59 µM]	-24.2%	11.7%	.	31.7%
CCC(C)n1c(=N)c(C(=O)NC2CCCCC2)cc2c(=O)n3cc(C)ccc3nc21 (centres undefined)	.	-47.1%[59 µM]	1.0%	3.2%	.	20.9%
COc1ccc(CN2C(=O)CN=C2Nc2cccc(C)c2C)cc1	-1.7%	56.2µM*	-23.2%	?	8.7%	23.9%
